Test results from publication PMC5540273 (PLoS ONE, 2017).

Tests used:
Details in all cases: concentration: 1 μM,replicates: in singlicate; n = 1
[1] = system: MAP3K15
[2] = system: MAP3K1
[3] = system: MAP3K2
[4] = system: MAP3K3
[5] = system: MAP3K4
[6] = system: MAP4K2
[7] = system: MAP4K3
[8] = system: MAP4K4
[9] = system: MAP4K5
[10] = system: MAPKAPK2
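Note: KINOMEscan kinase panel screen.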

| SMILES | %Inh [1] [%] | %Inh [2] [%] | %Inh [3] [%] | %Inh [4] [%] | %Inh [5] [%] | %Inh [6] [%] | %Inh [7] [%] | %Inh [8] [%] | %Inh [9] [%] | %Inh [10] [%] |
| --- | --- | --- | --- | --- | --- | --- | --- | --- | --- | --- |
| CN(C)CCOc1ccc(-c2cc(-c3c[nH]nc3-c3ccccn3)ccn2)cc1 [GW835314] | 12 | 24 | 14 | 9 | 19 | 27 | 3 | 80 | 24 | 0 |
| CCN(CC)CCOc1ccc(Nc2ncc3cc(-c4c(Cl)cccc4Cl)c(=O)n(C)c3n2)cc1 [SB-601273] | 0 | 17 | 99.3 | 99.7 | 99.6 | 91 | 99.5 | – | 99.6 | 0 |
| CN(C)CC(O)COc1ccc(Nc2nccc(-c3cnn4nc(N5CCOCC5)ccc34)n2)cc1 (stereo not drawn) [GW767488] | 59 | 63 | 49 | 29 | 14 | 29 | 0 | 14 | 12 | 0 |
| C[C@H]1Oc2cc(cnc2N)-c2c(nn(C)c2C#N)CN(C)C(=O)c2ccc(F)cc21 | 0 | 58 | 8 | 26 | 0 | 0 | 5 | 9 | 14 | 0 |
| Cc1cc(C(=O)Nc2ccc(Oc3ccc4nc(NC(=O)C5CC5)cn4n3)cc2)nn1-c1ccccc1 | 0 | 0 | 0 | 30 | 16 | 0 | 2 | 0 | 0 | 8 |
| Cl.Cl.Nc1nc(-c2ccc3c(N)n[nH]c3c2)cc(N2CCCC(NC(=O)c3ccccc3)C2)n1 (stereo not drawn) [GSK2286775] | 0 | 15 | 0 | 0 | 29 | 0 | 0 | 0 | 0 | 0 |
| O=C(NCCCN1CCOC1=O)c1cnc(NCc2cc(Cl)ccc2Cl)nc1NC1CCCC1 | 0 | 1 | 63 | 48 | 14 | 0 | 37 | 15 | 23 | 0 |
| Cc1occc1-c1nc(N)c(OC[C@@H](N)Cc2c[nH]c3ccccc23)cc1-c1cc2c(C)n[nH]c2cn1 [GSK1660450] | 20 | 21 | 97 | 99.1 | 0 | 99.4 | 99.4 | 99.3 | 99.6 | 0 |
| CCN(CC)CCCCNc1ncc2cc(-c3c(Cl)cccc3Cl)c(NC(=O)NC(C)(C)C)nc2n1 | 0 | 23 | 88 | 89 | 71 | 51 | 74 | 0 | 71 | 0 |
| Cc1ccc2c(-c3ccncc3)c(-c3ccc(F)cc3)nn2c1.Cl [GW461484] | 0 | 13 | 0 | 0 | 25 | 0 | 0 | 48 | 0 | 0 |
| Cc1cc2cn[nH]c2cc1-c1cccc2c(N)c(C(N)=O)nnc12 | 82 | 31 | 72 | 78 | 28 | 25 | 74 | 34 | 62 | 42 |
| Nc1nc(Nc2ccccc2)cc(-c2ccc3c(N)n[nH]c3c2)n1 [GSK2225749] | 10 | 10 | 11 | 16 | 0 | 16 | 0 | 28 | 6 | 0 |
| Cl.Cl.NC[C@H](Cc1ccc(C(F)(F)F)cc1)NC(=O)c1cc(Br)c(-c2ccnc3[nH]ccc23)s1 [GSK1487252] | 0 | 10 | 15 | 0 | 7 | 0 | 14 | 11 | 0 | 0 |
